Our source for the binding signal values is publication PMC7862700, “An all-to-all approach to the identification of sequence-specific readers for epigenetic DNA modifications on cytosine”.

Holding throughout (test): DAPPL (digital affinity profiling via proximity ligation, sequencing); 10 mM Tris-HCl pH 7.5, 50 mM NaCl, 1 mM DTT, 4% glycerol, room temperature, 30 min; GST-TFs on glutathione beads, 16-mer random dsDNA library, 0.1% formaldehyde crosslink after washing; high values mean tight binding
One experiment deals with T1, FEV (Homo sapiens, UniProt Q99581 1-238).
T1 sequence: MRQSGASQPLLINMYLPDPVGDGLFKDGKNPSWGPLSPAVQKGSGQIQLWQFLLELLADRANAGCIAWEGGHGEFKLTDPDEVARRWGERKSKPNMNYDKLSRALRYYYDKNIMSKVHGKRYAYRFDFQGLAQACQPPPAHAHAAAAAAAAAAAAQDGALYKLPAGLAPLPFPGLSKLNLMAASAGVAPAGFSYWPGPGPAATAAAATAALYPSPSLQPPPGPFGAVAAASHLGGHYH
The conditions noted are these: protein: recombinant; tags: N-terminal GST; dsDNA, one strand shown. The essentials: (§1)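 A tag-only sample was pooled with DNA-barcoded human transcription factors that had been expressed in yeast as GST fusions and captured on glutathione beads. The pools were incubated for 30 min at room temperature with 200 nmole of a random double-stranded 16-mer DNA library in Tris/NaCl/DTT/glycerol buffer, then washed, crosslinked with 0.1% formaldehyde, proximity-ligated (BsaI/T4 ligase, 1 h, 37 °C), PCR-amplified and sequenced on an Illumina NextSeq500. Binding signal is each hexamer's read frequency for a factor divided by its frequency for the tag-only sample.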

The next experiment has as its target ETV5 (Homo sapiens, UniProt P41161 1-510). The conditions noted are these: protein: recombinant; tags: N-terminal GST; dsDNA, one strand shown. The method, boiled down: as §1
In a further experiment the target is HSF1 (Homo sapiens, UniProt Q00613 1-529). The conditions noted are these: protein: recombinant; tags: N-terminal GST; chain copies: 3; dsDNA, one strand shown. The essentials: as §1
The target of another experiment is T2, SPIC (Homo sapiens, UniProt Q8N5J4 1-248).
T2 sequence: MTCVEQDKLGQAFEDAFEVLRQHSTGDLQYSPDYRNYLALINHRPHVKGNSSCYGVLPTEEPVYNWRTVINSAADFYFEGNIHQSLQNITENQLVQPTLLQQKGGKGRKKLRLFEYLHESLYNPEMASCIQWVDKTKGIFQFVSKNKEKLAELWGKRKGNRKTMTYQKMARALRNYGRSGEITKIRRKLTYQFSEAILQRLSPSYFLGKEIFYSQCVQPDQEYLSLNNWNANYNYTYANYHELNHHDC
The conditions noted are these: protein: recombinant; tags: N-terminal GST; dsDNA, one strand shown. The essentials: as §1

Another experiment deals with ELF4 (Homo sapiens, UniProt Q99607 1-663). The conditions noted are these: protein: recombinant; tags: N-terminal GST; dsDNA, one strand shown. The essentials:
as §1

For a further experiment, the target named is T3, ELK4 (Homo sapiens, UniProt P28324-2 1-405).
T3 sequence: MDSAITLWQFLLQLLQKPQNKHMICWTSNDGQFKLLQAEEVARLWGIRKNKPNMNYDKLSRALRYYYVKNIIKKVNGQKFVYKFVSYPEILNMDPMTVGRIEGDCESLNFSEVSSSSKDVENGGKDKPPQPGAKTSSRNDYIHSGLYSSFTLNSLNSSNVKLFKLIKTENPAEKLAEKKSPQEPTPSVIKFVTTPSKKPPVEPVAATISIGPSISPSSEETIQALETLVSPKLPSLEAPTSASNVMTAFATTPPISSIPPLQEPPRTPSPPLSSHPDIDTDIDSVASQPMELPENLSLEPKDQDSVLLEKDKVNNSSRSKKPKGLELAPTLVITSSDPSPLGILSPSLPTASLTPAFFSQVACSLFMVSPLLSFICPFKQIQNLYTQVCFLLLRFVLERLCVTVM
The following applies: protein: recombinant; tags: N-terminal GST; dsDNA, one strand shown. The method, boiled down: as §1

Another experiment deals with T4, ETV2 (Homo sapiens, UniProt O00321 1-342).
T4 sequence: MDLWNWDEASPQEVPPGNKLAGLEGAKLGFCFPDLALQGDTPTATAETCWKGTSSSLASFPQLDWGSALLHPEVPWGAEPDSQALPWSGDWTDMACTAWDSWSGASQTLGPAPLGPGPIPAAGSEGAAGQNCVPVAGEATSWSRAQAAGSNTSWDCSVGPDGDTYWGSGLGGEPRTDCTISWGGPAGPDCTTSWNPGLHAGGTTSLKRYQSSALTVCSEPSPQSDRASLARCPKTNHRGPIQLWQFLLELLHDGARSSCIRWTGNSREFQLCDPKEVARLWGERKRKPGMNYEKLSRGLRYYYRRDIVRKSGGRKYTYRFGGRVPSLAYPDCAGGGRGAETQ
The conditions noted are these: protein: recombinant; tags: N-terminal GST; dsDNA, one strand shown. The method, boiled down:
as §1

The target of the next experiment is T5, ELF3 (Homo sapiens, UniProt P78545 1-371).
T5 sequence: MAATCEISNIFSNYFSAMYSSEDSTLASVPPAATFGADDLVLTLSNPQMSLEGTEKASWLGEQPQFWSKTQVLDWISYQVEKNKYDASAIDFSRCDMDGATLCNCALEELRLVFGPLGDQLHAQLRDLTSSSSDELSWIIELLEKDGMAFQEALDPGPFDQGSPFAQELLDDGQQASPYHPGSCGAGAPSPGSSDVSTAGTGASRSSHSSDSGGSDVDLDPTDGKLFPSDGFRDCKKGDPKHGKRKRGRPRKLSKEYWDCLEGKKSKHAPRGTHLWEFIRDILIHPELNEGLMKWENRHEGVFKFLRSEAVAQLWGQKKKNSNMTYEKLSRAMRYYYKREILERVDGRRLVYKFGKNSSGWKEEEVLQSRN
The conditions noted are these: protein: recombinant; tags: N-terminal GST; dsDNA, one strand shown. The method, boiled down: as §1

The next experiment concerns the target CRX (Homo sapiens, UniProt O43186 1-299). The following applies: protein: recombinant; tags: N-terminal GST; dsDNA, one strand shown. The essentials:
as §1

The next experiment concerns the target ETV1 (Homo sapiens, UniProt P50549 1-477). The conditions noted are these: protein: recombinant; tags: N-terminal GST; dsDNA, one strand shown. The method, boiled down:
as §1

The next experiment has as its target T6, ERF (Homo sapiens, UniProt P50548 1-548).
T6 sequence: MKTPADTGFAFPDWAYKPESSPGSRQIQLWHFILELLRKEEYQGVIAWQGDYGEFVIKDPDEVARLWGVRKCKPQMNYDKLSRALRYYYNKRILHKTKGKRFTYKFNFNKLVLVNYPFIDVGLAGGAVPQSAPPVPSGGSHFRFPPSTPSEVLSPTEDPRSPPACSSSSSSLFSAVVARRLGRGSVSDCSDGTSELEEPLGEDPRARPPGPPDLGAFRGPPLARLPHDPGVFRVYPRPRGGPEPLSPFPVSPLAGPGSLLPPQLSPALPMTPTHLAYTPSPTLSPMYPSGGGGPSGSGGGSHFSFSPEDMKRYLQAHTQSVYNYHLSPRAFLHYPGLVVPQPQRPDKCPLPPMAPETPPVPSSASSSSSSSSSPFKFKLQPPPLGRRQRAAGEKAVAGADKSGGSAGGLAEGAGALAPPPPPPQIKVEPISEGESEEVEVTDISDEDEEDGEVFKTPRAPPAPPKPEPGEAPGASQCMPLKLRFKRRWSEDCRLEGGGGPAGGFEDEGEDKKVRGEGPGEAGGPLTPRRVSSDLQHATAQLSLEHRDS
The following applies: protein: recombinant; tags: N-terminal GST; dsDNA, one strand shown. The essentials: as §1

A further experiment concerns the target T7, ETV3L (Homo sapiens, UniProt Q6ZN32 1-361).
T7 sequence: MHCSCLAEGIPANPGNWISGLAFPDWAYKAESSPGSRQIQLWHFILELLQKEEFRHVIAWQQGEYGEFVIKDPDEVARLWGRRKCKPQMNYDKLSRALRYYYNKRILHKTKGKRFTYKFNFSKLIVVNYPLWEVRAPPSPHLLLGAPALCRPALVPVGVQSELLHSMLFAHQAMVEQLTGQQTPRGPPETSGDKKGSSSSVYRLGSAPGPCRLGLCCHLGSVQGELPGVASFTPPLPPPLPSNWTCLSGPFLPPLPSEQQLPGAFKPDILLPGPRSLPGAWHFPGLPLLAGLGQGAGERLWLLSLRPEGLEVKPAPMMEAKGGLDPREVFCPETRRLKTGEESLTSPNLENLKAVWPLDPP
The conditions noted are these: protein: recombinant; tags: N-terminal GST; dsDNA, one strand shown. The essentials:
as §1

A further experiment addresses T8, ETS2 (Homo sapiens, UniProt P15036 1-469).
T8 sequence: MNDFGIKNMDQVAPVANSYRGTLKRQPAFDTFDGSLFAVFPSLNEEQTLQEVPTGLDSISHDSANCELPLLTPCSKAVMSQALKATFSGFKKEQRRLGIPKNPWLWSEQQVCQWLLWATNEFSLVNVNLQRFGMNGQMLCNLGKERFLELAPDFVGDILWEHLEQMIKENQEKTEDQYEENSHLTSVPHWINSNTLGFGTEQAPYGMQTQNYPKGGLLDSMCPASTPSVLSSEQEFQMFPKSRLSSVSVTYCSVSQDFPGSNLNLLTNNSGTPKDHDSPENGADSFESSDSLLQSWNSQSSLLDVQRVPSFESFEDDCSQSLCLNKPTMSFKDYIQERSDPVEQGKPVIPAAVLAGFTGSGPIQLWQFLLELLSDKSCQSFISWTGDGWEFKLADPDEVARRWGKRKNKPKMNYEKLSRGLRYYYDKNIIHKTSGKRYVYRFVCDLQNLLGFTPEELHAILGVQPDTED
The following applies: protein: recombinant; tags: N-terminal GST; dsDNA, one strand shown. The method, boiled down:
as §1

Another experiment has as its target T9, SPDEF (Homo sapiens, UniProt O95238 1-335).
T9 sequence: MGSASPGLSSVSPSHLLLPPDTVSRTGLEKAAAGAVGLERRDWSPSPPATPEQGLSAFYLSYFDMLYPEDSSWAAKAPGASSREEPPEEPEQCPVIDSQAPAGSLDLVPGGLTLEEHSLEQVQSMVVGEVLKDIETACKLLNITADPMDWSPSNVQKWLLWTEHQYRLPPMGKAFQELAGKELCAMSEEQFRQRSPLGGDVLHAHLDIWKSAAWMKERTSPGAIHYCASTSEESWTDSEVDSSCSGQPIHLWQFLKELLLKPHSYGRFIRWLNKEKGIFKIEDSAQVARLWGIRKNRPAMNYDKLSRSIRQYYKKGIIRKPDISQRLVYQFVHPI
The conditions noted are these: protein: recombinant; tags: N-terminal GST; dsDNA, one strand shown. The method, boiled down: as §1

Another experiment has as its target T10, ETV7 (Homo sapiens, UniProt Q9Y603 1-341).
T10 sequence: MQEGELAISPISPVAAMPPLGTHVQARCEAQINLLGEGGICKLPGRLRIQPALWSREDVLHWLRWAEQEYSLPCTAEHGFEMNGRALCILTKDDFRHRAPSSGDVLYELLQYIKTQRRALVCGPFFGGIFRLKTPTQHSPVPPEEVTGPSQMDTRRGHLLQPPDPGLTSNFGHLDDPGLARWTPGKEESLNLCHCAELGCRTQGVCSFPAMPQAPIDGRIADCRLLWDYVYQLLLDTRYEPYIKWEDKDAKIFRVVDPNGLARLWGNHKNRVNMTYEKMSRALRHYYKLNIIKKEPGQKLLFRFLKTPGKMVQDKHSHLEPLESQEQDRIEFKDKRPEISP
The following applies: protein: recombinant; tags: N-terminal GST; dsDNA, one strand shown. The method, boiled down:
as §1

Another experiment concerns the target T11, ELF5 (Homo sapiens, UniProt Q9UKW6-2 1-255).
T11 sequence: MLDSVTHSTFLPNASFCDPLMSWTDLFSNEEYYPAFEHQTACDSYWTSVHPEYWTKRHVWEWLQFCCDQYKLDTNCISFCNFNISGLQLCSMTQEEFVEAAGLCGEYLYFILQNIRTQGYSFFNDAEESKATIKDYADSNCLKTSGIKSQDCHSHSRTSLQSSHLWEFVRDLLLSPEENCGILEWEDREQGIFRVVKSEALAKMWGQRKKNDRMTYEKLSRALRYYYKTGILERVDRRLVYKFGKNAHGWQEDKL
The conditions noted are these: protein: recombinant; tags: N-terminal GST; dsDNA, one strand shown. The method, boiled down:
as §1

The target of another experiment is T12, ETV3 (Homo sapiens, UniProt P41162-2 1-143).
T12 sequence: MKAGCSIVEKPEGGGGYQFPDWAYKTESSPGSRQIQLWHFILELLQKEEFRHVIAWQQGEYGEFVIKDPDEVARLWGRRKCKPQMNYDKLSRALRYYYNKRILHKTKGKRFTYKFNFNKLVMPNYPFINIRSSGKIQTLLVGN
The following applies: protein: recombinant; tags: N-terminal GST; dsDNA, one strand shown. The essentials: as §1

The target of the next experiment is ETV6 (Homo sapiens, UniProt P41212 1-452). The following applies: protein: recombinant; tags: N-terminal GST; dsDNA, one strand shown. The essentials: as §1
Chain of ETV6 (P41212 whole entry): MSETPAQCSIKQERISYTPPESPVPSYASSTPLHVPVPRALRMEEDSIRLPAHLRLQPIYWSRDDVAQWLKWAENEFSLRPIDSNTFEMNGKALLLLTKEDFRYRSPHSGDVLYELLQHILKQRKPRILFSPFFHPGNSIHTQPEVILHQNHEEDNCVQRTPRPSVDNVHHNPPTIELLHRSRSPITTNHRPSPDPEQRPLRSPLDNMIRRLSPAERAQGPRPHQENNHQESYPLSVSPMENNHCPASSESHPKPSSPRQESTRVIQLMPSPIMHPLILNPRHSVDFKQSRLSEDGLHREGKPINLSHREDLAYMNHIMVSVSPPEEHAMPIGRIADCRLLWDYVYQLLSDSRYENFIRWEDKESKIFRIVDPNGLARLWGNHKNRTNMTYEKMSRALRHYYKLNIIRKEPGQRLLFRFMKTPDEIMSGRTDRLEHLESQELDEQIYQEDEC

Chain of ELF4 (Q99607 whole entry): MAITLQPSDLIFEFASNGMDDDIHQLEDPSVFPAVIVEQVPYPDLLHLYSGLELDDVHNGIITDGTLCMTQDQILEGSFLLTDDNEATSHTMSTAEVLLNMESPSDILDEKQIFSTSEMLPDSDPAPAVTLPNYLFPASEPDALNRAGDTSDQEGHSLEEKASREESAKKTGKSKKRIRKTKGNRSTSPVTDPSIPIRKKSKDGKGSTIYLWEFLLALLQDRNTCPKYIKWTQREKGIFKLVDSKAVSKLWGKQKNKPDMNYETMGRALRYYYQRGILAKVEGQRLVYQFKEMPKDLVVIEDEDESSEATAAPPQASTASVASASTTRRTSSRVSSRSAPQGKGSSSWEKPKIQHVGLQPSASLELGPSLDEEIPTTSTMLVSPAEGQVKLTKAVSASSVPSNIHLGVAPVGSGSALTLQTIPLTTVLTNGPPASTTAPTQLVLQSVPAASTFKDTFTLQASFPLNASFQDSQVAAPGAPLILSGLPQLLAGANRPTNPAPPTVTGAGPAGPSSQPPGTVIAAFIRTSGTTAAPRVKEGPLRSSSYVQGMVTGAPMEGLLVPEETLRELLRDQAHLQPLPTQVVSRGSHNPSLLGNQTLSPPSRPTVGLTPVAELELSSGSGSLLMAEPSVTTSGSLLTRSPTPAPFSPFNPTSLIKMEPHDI
Chain of ETV5 (P41161 whole entry): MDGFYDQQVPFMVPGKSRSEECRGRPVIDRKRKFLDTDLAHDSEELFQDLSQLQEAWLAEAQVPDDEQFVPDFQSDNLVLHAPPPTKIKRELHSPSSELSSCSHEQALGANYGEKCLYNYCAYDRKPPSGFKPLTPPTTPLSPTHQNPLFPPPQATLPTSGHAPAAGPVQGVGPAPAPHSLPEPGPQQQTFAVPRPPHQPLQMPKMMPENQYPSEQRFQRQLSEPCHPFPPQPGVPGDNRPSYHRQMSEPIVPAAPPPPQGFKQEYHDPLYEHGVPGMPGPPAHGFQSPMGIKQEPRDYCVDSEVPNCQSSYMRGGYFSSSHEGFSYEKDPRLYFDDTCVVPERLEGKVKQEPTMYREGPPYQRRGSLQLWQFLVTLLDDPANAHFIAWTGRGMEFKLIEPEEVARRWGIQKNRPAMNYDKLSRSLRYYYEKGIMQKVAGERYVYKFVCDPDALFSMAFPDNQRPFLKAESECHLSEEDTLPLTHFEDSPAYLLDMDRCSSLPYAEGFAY
Chain of ETV1 (P50549 whole entry): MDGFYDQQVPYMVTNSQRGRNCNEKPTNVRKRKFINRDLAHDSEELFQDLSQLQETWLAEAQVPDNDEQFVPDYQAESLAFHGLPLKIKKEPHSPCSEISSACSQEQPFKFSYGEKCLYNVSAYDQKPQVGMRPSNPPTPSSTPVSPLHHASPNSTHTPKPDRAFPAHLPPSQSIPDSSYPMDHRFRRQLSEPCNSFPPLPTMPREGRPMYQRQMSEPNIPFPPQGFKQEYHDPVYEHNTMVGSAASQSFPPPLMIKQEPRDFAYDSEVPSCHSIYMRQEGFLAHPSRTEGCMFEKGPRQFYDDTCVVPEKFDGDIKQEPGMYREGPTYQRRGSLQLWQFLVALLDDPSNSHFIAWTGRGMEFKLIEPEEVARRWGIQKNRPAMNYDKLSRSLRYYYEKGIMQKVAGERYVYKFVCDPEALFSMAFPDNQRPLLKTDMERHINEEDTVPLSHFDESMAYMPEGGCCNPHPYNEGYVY
Chain of HSF1 (Q00613 whole entry): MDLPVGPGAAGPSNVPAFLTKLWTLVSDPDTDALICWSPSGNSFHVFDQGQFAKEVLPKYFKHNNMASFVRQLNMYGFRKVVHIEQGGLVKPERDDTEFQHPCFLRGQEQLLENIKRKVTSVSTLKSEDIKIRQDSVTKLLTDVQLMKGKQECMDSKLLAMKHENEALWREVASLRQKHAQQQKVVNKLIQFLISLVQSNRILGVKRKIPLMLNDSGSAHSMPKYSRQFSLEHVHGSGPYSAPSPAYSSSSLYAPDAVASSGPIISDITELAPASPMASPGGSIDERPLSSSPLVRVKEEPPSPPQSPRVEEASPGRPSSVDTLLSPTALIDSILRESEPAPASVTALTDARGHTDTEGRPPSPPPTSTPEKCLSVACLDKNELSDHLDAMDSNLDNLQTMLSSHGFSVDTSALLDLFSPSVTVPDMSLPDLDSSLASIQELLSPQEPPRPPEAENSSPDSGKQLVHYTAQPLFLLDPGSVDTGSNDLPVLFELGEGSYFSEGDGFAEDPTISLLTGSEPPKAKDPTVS
Chain of CRX (O43186 whole entry): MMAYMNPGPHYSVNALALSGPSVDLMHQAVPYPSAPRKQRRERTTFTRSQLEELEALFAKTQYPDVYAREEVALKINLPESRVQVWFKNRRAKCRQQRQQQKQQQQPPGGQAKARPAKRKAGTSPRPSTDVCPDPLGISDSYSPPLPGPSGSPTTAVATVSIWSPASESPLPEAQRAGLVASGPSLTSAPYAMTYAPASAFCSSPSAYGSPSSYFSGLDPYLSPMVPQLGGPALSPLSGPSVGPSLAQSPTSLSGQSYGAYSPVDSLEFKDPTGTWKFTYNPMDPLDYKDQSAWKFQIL

On to TCTAAG, for which the binding signal is 1.13 fold enrichment (6-mer frequency, TF over GST control) with FEV; 1.3 fold enrichment (6-mer frequency, TF over GST control) in the experiment with ETV5; 1.49 fold enrichment (6-mer frequency, TF over GST control) with HSF1; 1.21 fold enrichment (6-mer frequency, TF over GST control) with SPIC; 1.25 fold enrichment (6-mer frequency, TF over GST control) with ELF4; 1.2 fold enrichment (6-mer frequency, TF over GST control) in the experiment with ELK4. Moreover, the binding signal with ETV2 was 1.29 fold enrichment (6-mer frequency, TF over GST control); with ELF3, 1.27 fold enrichment (6-mer frequency, TF over GST control); with CRX, 1.86 fold enrichment (6-mer frequency, TF over GST control); with ETV1 it was 1.25 fold enrichment (6-mer frequency, TF over GST control); in the experiment with ERF, 1.25 fold enrichment (6-mer frequency, TF over GST control); in the experiment with ETV3L it was 1.17 fold enrichment (6-mer frequency, TF over GST control). Moreover, the binding signal in the experiment with ETS2 is 1.23 fold enrichment (6-mer frequency, TF over GST control); with SPDEF, 1.1 fold enrichment (6-mer frequency, TF over GST control); in the experiment with ETV7 it was 1.29 fold enrichment (6-mer frequency, TF over GST control); with ELF5, 1.23 fold enrichment (6-mer frequency, TF over GST control); with ETV3 it was 1.24 fold enrichment (6-mer frequency, TF over GST control); with ETV6 it was 1.17 fold enrichment (6-mer frequency, TF over GST control).
